From PubChem BioAssay AID1159580 (chemical genetic matrix, 2015)
The campaign covered roughly 5,500 compounds. About 2,000 (36%) were called active. Roughly 18% stayed inconclusive and do not appear here. Rule as the data show it: active = normalized growth mostly below about 0.91 (no sharp cut-off); inconclusive = no clear call, values can overlap the other calls; inactive = mostly above about 0.92. The list shows a part of the results.

Assay: chemical genetic growth profiling, strain panel (AID 1159580);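 also: tested at 20 µM; growth read once vehicle control cultures reached saturation at 30 °C; 1 = growth at the plate median or of vehicle wells; lower values mean less growth of the strain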
Details: growth OD

Measured: normalized growth

C[C@@H]1O[C@@H](O[C@H]2C[C@@H](O)[C@]3(CO)C4C(CC[C@]3(O)C2)[C@@]2(O)CC[C@H](C3=CC(=O)OC3)[C@@]2(C)C[C@H]4O)[C@H](O)[C@H](O)[C@H]1O (some centres not stated)
inactive: S. cerevisiae deletion strains, locus YKL009W, strain mrt4, stronger effect = lower value 0.991 | S. cerevisiae deletion strains, locus YKL068W, stronger effect = lower value 0.998 | S. cerevisiae deletion strains, locus YKL085W, strain MDH1 (second series), stronger effect = lower value 0.993 | S. cerevisiae deletion strains, locus YKL085W, strain MDH1, stronger effect = lower value 0.993 | S. cerevisiae deletion strains, locus YKL160W, strain elf1, stronger effect = lower value 0.993 | S. cerevisiae deletion strains, locus YKR001C, strain vps1, stronger effect = lower value 1.01 | S. cerevisiae deletion strains, locus YKR026C, strain gcn3, stronger effect = lower value 1.02 | S. cerevisiae deletion strains, locus YKR091W, strain srl3, stronger effect = lower value 1.01 | S. cerevisiae deletion strains, locus YLL001W, strain dnm1, stronger effect = lower value 1.03 | S. cerevisiae deletion strains, locus YLL026W, stronger effect = lower value 1.03 | S. cerevisiae deletion strains, locus YLL041C, strain sdh2, stronger effect = lower value 1.01 | S. cerevisiae deletion strains, locus YLR027C, strain aat2, stronger effect = lower value 1.01 | S. cerevisiae deletion strains, locus YLR039C, strain RIC1, stronger effect = lower value 1.09 | S. cerevisiae deletion strains, locus YLR058C, strain SHM2, stronger effect = lower value 1.02 | S. cerevisiae deletion strains, locus YLR102C, strain apc9, stronger effect = lower value 0.997 | S. cerevisiae deletion strains, locus YLR113W, strain HOG1, stronger effect = lower value 1.01 | S. cerevisiae deletion strains, locus YLR221C, strain rsa3, stronger effect = lower value 1.02 | S. cerevisiae deletion strains, locus YLR258W, strain gsy2, stronger effect = lower value 1.02 | S. cerevisiae deletion strains, locus YLR262C, strain YPT6 (second series), stronger effect = lower value 1.02 | S. cerevisiae deletion strains, locus YLR262C, strain YPT6, stronger effect = lower value 1.09 | S. cerevisiae deletion strains, locus YLR268W, strain sec22, stronger effect = lower value 0.98 | S. cerevisiae deletion strains, locus YLR320W, strain mms22, stronger effect = lower value 1.03 | S. cerevisiae deletion strains, locus YLR330W, strain CHS5, stronger effect = lower value 1.01 | S. cerevisiae deletion strains, locus YLR342W, strain FKS1 (second series), stronger effect = lower value 1.04 | S. cerevisiae deletion strains, locus YLR342W, strain FKS1, stronger effect = lower value 1.02 | S. cerevisiae deletion strains, locus YLR357W, strain rsc2, stronger effect = lower value 1.01 | S. cerevisiae deletion strains, locus YLR370C, strain arc18, stronger effect = lower value 1.05 | S. cerevisiae deletion strains, locus YLR371W, strain rom2, stronger effect = lower value 0.989 | S. cerevisiae deletion strains, locus YLR384C, strain iki3, stronger effect = lower value 1.02 | S. cerevisiae deletion strains, locus YLR418C, strain cdc73, stronger effect = lower value 0.971 | S. cerevisiae deletion strains, locus YML016C, strain PPZ1, stronger effect = lower value 1.02 | S. cerevisiae deletion strains, locus YML032C, strain rad52, stronger effect = lower value 0.997 | S. cerevisiae deletion strains, locus YML120C, strain ndi1, stronger effect = lower value 1.04 | S. cerevisiae deletion strains, locus YML124C, strain tub3, stronger effect = lower value 0.987 | S. cerevisiae deletion strains, locus YMR058W, strain fet3, stronger effect = lower value 1.02 | S. cerevisiae deletion strains, locus YMR078C, strain ctf18, stronger effect = lower value 0.981 | S. cerevisiae deletion strains, locus YMR125W, strain sto1, stronger effect = lower value 1.02 | S. cerevisiae deletion strains, locus YMR129W, stronger effect = lower value 1.02 | S. cerevisiae deletion strains, locus YMR205C, strain PFK2, stronger effect = lower value 0.995 | S. cerevisiae deletion strains, locus YMR223W, strain ubp8, stronger effect = lower value 0.998 | S. cerevisiae deletion strains, locus YMR231W, strain pep5, stronger effect = lower value 1.02 | S. cerevisiae deletion strains, locus YMR263W, strain SAP30, stronger effect = lower value 1.01 | S. cerevisiae deletion strains, locus YMR307W, strain GAS1, stronger effect = lower value 1.17 | S. cerevisiae deletion strains, locus YNL067W, strain RPL9B, stronger effect = lower value 1.01 | S. cerevisiae deletion strains, locus YNL071W, strain lat1, stronger effect = lower value 1.03 | S. cerevisiae deletion strains, locus YNL183C, strain NPR1, stronger effect = lower value 0.963 | S. cerevisiae deletion strains, locus YNL209W, strain ssb2, stronger effect = lower value 1.02 | S. cerevisiae deletion strains, locus YNL233W, strain BNI4, stronger effect = lower value 1.03 | S. cerevisiae deletion strains, locus YNL248C, strain rpa49, stronger effect = lower value 0.985 | S. cerevisiae deletion strains, locus YNL250W, strain rad50, stronger effect = lower value 1.02 | S. cerevisiae deletion strains, locus YNL271C, strain bni1, stronger effect = lower value 0.985 | S. cerevisiae deletion strains, locus YNL298W, strain CLA4, stronger effect = lower value 0.996 | S. cerevisiae deletion strains, locus YNL307C, strain MCK1, stronger effect = lower value 0.999 | S. cerevisiae deletion strains, locus YNL322C, strain KRE1 (second series), stronger effect = lower value 1.01 | S. cerevisiae deletion strains, locus YNL322C, strain KRE1, stronger effect = lower value 1.02 | S. cerevisiae deletion strains, locus YNR049C, strain mso1, stronger effect = lower value 1.03 | S. cerevisiae deletion strains, locus YNR052C, strain pop2, stronger effect = lower value 0.981 | S. cerevisiae deletion strains, locus YOL006C, strain TOP1, stronger effect = lower value 1.03 | S. cerevisiae deletion strains, locus YOL012C, strain htz1 0.899 | S. cerevisiae deletion strains, locus YOL147C, strain pex11, stronger effect = lower value 0.997 | S. cerevisiae deletion strains, locus YOR001W, strain rrp6, stronger effect = lower value 1.05 | S. cerevisiae deletion strains, locus YOR061W, strain CKA2, stronger effect = lower value 1.02 | S. cerevisiae deletion strains, locus YOR069W, strain VPS5, stronger effect = lower value 1.02 | S. cerevisiae deletion strains, locus YOR070C, strain gyp1, stronger effect = lower value 1.03 | S. cerevisiae deletion strains, locus YOR080W, strain dia2, stronger effect = lower value 1.03 | S. cerevisiae deletion strains, locus YOR083W, strain WHI5, stronger effect = lower value 0.985 | S. cerevisiae deletion strains, locus YOR106W, strain vam3, stronger effect = lower value 1.01 | S. cerevisiae deletion strains, locus YOR136W, strain idh2, stronger effect = lower value 0.987 | S. cerevisiae deletion strains, locus YOR144C, strain elg1, stronger effect = lower value 0.983 | S. cerevisiae deletion strains, locus YOR184W, strain ser1, stronger effect = lower value 1.01 | S. cerevisiae deletion strains, locus YOR231W, strain MKK1, stronger effect = lower value 1.02 | S. cerevisiae deletion strains, locus YOR265W, strain rbl2, stronger effect = lower value 1.01 | S. cerevisiae deletion strains, locus YOR270C, strain vph1, stronger effect = lower value 1.05 | S. cerevisiae deletion strains, locus YOR290C, strain snf2, stronger effect = lower value 1.04 | S. cerevisiae deletion strains, locus YOR316C, strain cot1, stronger effect = lower value 0.989 | S. cerevisiae deletion strains, locus YPL051W, strain arl3, stronger effect = lower value 1.01 | S. cerevisiae deletion strains, locus YPL078C, strain atp4, stronger effect = lower value 1.02 | S. cerevisiae deletion strains, locus YPL106C, strain sse1, stronger effect = lower value 1.03 | S. cerevisiae deletion strains, locus YPL240C, strain hsp82, stronger effect = lower value 1.03 | S. cerevisiae deletion strains, locus YPL241C, strain CIN2, stronger effect = lower value 1.01 | S. cerevisiae deletion strains, locus YPL256C, strain CLN2, stronger effect = lower value 1.03 | S. cerevisiae deletion strains, locus YPR119W, strain clb2, stronger effect = lower value 0.986 | S. cerevisiae deletion strains, locus YPR141C, strain kar3, stronger effect = lower value 0.989 | S. cerevisiae deletion strains, locus YPR163C, strain tif3, stronger effect = lower value 0.988 | S. cerevisiae deletion strains, locus YPR167C, strain met16, stronger effect = lower value 0.99 | S. cerevisiae deletion strains, strain wtn01, stronger effect = lower value 0.976 | S. cerevisiae strains, strain wild type, stronger effect = lower value 1.02
